Shown are actives, neighbours in structure and some others; about 12% of the full set was active somewhere.
FMDV inh: antivirals against foot and mouth disease virus | FMDV antiviral cell-based qHTS | Potency, µM (doses to about 57.9 µM), for inactives: at the highest dose activity change, negative = inhibition, actives largely listed as inhibitors | 410,000 compounds, 1.2% hits; calls by dose curve; tested in HEK293T cells; further: read-out not given here; potency means the concentration at half of the fitted maximal effect; on the % scale 0 is the no-effect control and ±100 the full control effect; nearly all actives have a fitted effect of over 45% in size
CHX counter: counter-screen for Shiga toxin inhibitors: cycloheximide protein synthesis inhibition. 300,000 compounds, 12% hits. max response, %. cell reporter, cycloheximide protein synthesis inhibition counterscreen. AID 2314; in the data active means max response mostly above about 13%, no sharp cut-off; inactive means mostly below about 14%; further: read at 38.3 µM for the half of the compounds with a filed dose; 0% is about no effect
Shiga inhibitor: Shiga toxin inhibition; Vero cells, Shiga toxin protein synthesis inhibition reporter; 290,000 compounds, 9.2% hits; AID 2315; inhibition, % at 38.7 µM; in the data active means inhibition mostly above about 28%, no sharp cut-off; inactive means mostly below about 43%; further: 0% is about no effect
Sm TGR block: S. mansoni TGR enzyme inhibition; AID 485364; purified TGR, DTNB reduction, TNB absorbance 405 nm; 360,000 compounds, 3% hits; Q962Y6; Potency, µM (series often up to 114 µM), without a hit: top-dose activity change, negative = inhibition, most hits filed as inhibitors; active means well fitted inhibition curve with a large enough effect; inconclusive means small, poorly fitted or top-dose-only effect; inactive means no such curve, though single readings can be large or run the other way; further: potency means the concentration at half of the fitted maximal effect; on the % scale 0 is the no-effect control and ±100 the full control effect; nearly all actives have a fitted effect of over 60% in size
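First, TGR (20 nM dispensed) and NADPH were mixed with compound. Second, a 15 min room-temperature incubation followed. Third, further NADPH and then DTNB were added to start the reaction. Finally, TNB absorbance was monitored kinetically.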
The depositor's hits bear a star; ? = inconclusive; . = no result shown; + = active, no number; [ ] = dose if it differs, or a comment.

SMILES | FMDV inh | CHX counter | Shiga inhibitor | Sm TGR block
Cc1ccc(C)c(CN2C(=O)c3ccccc3S(=O)c3ccc(C(=O)NCCC4=CCCCC4)cc32)c1 (stereo not given) | -28% | . | . | 4%
O=C(NC(=S)Nc1nc(-c2ccc(Br)cc2)cs1)c1ccco1 | -11% | 1 | 25 | ?
Cc1cc(C)nc(NC(=O)c2cccs2)n1 | 3% | 12 | 34 | 0%
CCc1ccc(C(=O)Cc2cc3cccc(OC)c3oc2=O)cc1 | 71% | 28* | 64* | -15%
O=C(Nc1ccc2c(c1)Cc1ccccc1-2)c1ccc(Br)o1 | 45% | 34* | 35* | 2%
O=C(CSc1ccccc1)N1CCN(c2ccccn2)CC1 | 20% | 15* | 30 | -2%
CN(C)Cc1c(O)ccc2occ(C(=O)c3ccccc3)c12 | 12% | 25* | 65* | -3%
O=c1[nH]c2cc3c(cc2cc1C(c1nnnn1CC1CCCO1)N1CCCCCC1)OCO3 (stereo not given) | . | 4 | 12 | ?
CCOC(=O)C1CCCN(C(=O)c2ccccc2NC(=O)c2nsc3ccccc23)C1 (stereo not given) | -18% | . | . | 2%
CCOc1ccc(NC(=S)Nc2cc(C)[nH]n2)cc1 | 56% | 27* | 62* | -26%
Clc1ccc(-c2nc3ccc(Cl)cn3c2Cc2cccc(Cl)c2)cc1 | 34% | . | . | .
COCC(C)NC(=O)CCc1nnc(C2(c3ccc(Cl)cc3)CCC2)o1 (stereo not given) | 55% | 30* | 41* | -8%
Cc1cc(C(=O)Nc2ccc3c(c2)OCCO3)ccc1[N+](=O)[O-] | -35% | 27* | . | 1%
Clc1ccc(-n2ncc3c(NCCCn4ccnc4)ncnc32)cc1 | 31% | 21* | 35* | -2%
O=C(NCCNC(=O)c1ccccc1Br)c1ccccc1Br | 3% | 1 | -6 | -11%
CCOc1ccccc1CNc1nc2nc(C)cc(C)n2n1 | -13% | . | . | 0%
CCOc1ccc(C(=O)Nc2ccc(S(=O)(=O)Nc3nc(C)cc(C)n3)cc2)cc1OC | 32% | . | . | 5%
C=CCN(C(=O)CSC1=NC(=O)CN1C(C)=O)c1nc(C)c(-c2ccccc2)s1 | -1% | 30* | 50 | 4.5µM*
CC(C)(C)c1nnc(N/N=C/c2cc(Br)ccc2O)n(N)c1=O | 22µM* | -5 | -9 | 0%
COc1cc(C)ccc1OCc1cc(C(=O)NC(C)Cn2cncn2)no1 (stereo not given) | 55% | 65* | 81* | -6%
COC(=O)c1nc(NC(=O)C(C)C)n[nH]1 | . | -4 | 9 | 18µM*
CCOc1ccc(C(=O)NCC2OCCc3ccccc32)cc1 (stereo not given) | 51% | 25* | + | 4%
CCc1ccc2oc(C(=O)NCc3ccccc3)cc(=O)c2c1 | 7% | . | . | 23%
O=C(CCSCc1ccccc1)Nc1ccc2c(c1)OCCO2 | 36% | 59* | 48* | 13%
COc1ccccc1CNC(=O)c1cnc(N(C)C)nc1 | -6% | . | . | -4%
SMILES | FMDV inh | CHX counter | Shiga inhibitor | Sm TGR block
CCc1c(C)sc2c1CCN(Cc1cccc(F)c1)C2c1ccccc1 (stereo not given) | 0% | . | . | -5%
Cc1sc2ncnc(N3CCC(C(=O)Nc4ccc(Cl)cc4Cl)CC3)c2c1C | -30% | . | . | 0%
S=c1nc(-c2ccccc2)oc2c1CCCC2 | 22% | 60* | 95* | 12%
Cc1cc2c(s1)c1cnn(Cc3ccccc3F)c(=O)c1n2Cc1ccccc1F | . | 15 | 7 | .
O=C(Nc1ccccc1CC[N+](=O)[O-])N1CCN(c2ccccc2)CC1 | -8% | 13 | -6 | 2.2µM*
Nc1nnc(SCC(=O)c2ccco2)s1 | 13% | -2 | 17 | -10%
COc1ccccc1N1CCN(C(=O)CSc2nc(-c3ccc(C(C)C)cc3)no2)CC1 | -6% | . | . | -11%
CCS(=O)(=O)c1ncc(Cl)c(C(=O)Nc2c(C(=O)Nc3cccc(C)c3)oc3ccccc23)n1 | -17% | . | . | 3%
Cc1ccc(C(C)C)c(OCC(=O)N2CCC(c3nc4ccccc4o3)CC2)c1 | -26% | . | . | 6%
CC(=O)Nc1sc(NC(=O)c2ccc([N+](=O)[O-])cc2)nc1-c1cccs1 | -29% | 6 | 10 | 0%
O=C(CC(=O)c1ccccc1)Nc1cc([N+](=O)[O-])ccc1Cl | 25% | 16* | 67 | 15%
CC(=O)Nc1ccc(N/C=C/C(=O)c2ccco2)cc1 | 26% | 59* | 76* | -26%
O=c1[nH]cnc2cc(-c3ccc(Br)cc3)sc12 | 18% | 22 | 66* | -8%
COc1cc(F)ccc1-c1cc(C(=O)Nc2ccc(C)c(NS(C)(=O)=O)c2)[nH]n1 | 25µM* | . | . | .
CCCCn1c(=O)c2oc3ccccc3c2n(CC(=O)Nc2ccc(CC)cc2)c1=O | -14% | . | . | 1%
COc1ccc(Cn2nnnc2C(c2cc3cccc(C)c3[nH]c2=O)N2CCOCC2)cc1 (stereo not given) | -19% | 20 | 35* | -8%
CCOC(=O)c1cc2c(=O)n3ccccc3nc2n(CC2CCCO2)c1=NC(=O)c1cccc(C)c1 (stereo not given) | 11% | . | . | 0%
CCc1cccc2c(-c3ccc(F)cc3)nc(SCC(=O)Nc3ccccc3)nc12 | -8% | . | . | 1%
CC(=O)c1sc(-c2ccccc2Cl)nc1C | 25% | -1 | -1 | 20%
CC(C)c1ccc(C2NC(=O)NC3=C2CCc2ccccc23)cc1 (stereo not given) | ? | 17 | 77 | ?
c1ccc2[nH]c(-c3ccnc4ccccc34)nc2c1 | 14% | 27* | 32 | 0%
CCOC(=O)c1ccc(NC(=O)CCc2c(C)nc3c(c(C)nn3C)c2C)cc1 | ? | . | . | -10%
Cc1[nH]c2ccccc2c1C(c1ccccn1)N1CCC(C)CC1 (stereo not given) | ? | -4 | 24 | ?
CCN(CC)c1nn2c(=O)c(C(=O)NCc3cccc(C)c3)cnc2s1 | -14% | . | . | 0%
CC(C)(C)C(=O)Nc1ccccc1C(=O)OCC(=O)c1ccc2c(c1)OCCO2 | ? | 69* | 78* | -2%
SMILES | FMDV inh | CHX counter | Shiga inhibitor | Sm TGR block
CSCc1ccc(C(=O)N2CCCC(Nc3ccc(F)cc3)C2)o1 (stereo not given) | -25% | 8 | -6 | -32%
C#CC(C)OC(=O)Nc1cccc(Cl)c1 (stereo not given) | . | 32* | 41* | .
CCOC(=O)C(NC(=O)c1cccc(Cl)c1)(Nc1sc2c(c1C(N)=O)CCC2)C(F)(F)F (stereo not given) | ? | -3 | -9 | 40µM*
Cc1sc2ncnc(Sc3ccccc3C(=O)Nc3ccc(Br)cc3)c2c1C | 9% | 29* | 51* | 0%
CCOC(=O)C1CCN(C(c2ccccc2OC)c2c(O)cc(C)n(CCOC)c2=O)CC1 (stereo not given) | 0% | . | . | 7.1µM*
C/C(=N\NC(=O)c1ccc(NS(=O)(=O)c2cccs2)cc1)c1ccc(C(C)(C)C)cc1 | -21% | -1 | -3 | -6%
C(=N\C(/N=C/c1ccco1)c1ccco1)/c1ccco1 | 19% | 8 | 28 | -9%[11.4 µM]
Cc1nn(-c2ccccc2)c(N)c1C(O)(C(F)(F)F)C(F)(F)F | -15% | 1 | 13 | 3%
O=C(Nc1ccc2oc(=O)ccc2c1)c1ccc(-c2cccc([N+](=O)[O-])c2)o1 | 32µM* | 11 | 62 | 50µM*
COC1=CC(=O)OC(c2ccccc2)C1 (stereo not given) | -10% | . | . | .
